Laboratory results: the supplement of paper PMC6555819

Each sequence was assayed on VDR:RXRa (NR concentration 270 nM, RXRa partner concentration 90 nM) (assay: PBM binding z-score (relative to random genomic background probes); higher = stronger binding; sequences stand for … in GC…GCGATTGACAGCGTAGAATGAAGG).
Procedure: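 Protein-binding microarray (Agilent 4x180K custom design, double-stranded 60-nt probes: 5' GC cap, 34-nt variable region, 24-nt constant primer region; full probe sequence given). Purified or IVT nuclear receptor:RXRα heterodimers (3:1 NR:RXRα, mostly 270:90 nM) or homodimers were incubated for 1 h in PBS with 2% milk and no ligand, then detected with Alexa488 antibodies. Fluorescence from o1-orientation probes (~5 replicates averaged) was converted to z-scores against 500 random hg19 background probes. Variable regions are seed direct-repeat (DR0–DR5) sites, all their single-nucleotide variants and half-site ablations.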

Row | Sequence | PBM binding z-score
1 | GCTTGTAGATCAAGGTTCAGAAAGACTAAGCTAA | 0.919
2 | CCTATCAGGCCAATCTGGGTCACTCAAGGCTTGA | 0.878
3 | GGAACGAGGACATTCGAGTTGATAGCATGGCGAT | 0.922
4 | CAAACTAGGGCACGAAAGGTCAAAGTCGAATGAC | 5.32
5 | TCATATAGGTAATACATGTGAAAGTCGGCATCTA | 1.07
6 | CCTACTGGGCCAAGGTCATTCATCAGTCAAAGCA | 3.55
7 | CCTACTGGGCCATTCCGAGGTCATTGATCATATG | 3.86
8 | TCTGGTAGGTCAGTTGGTCAGCTAACGAGCTGCC | 0.483
9 | CGCACGAGGGCATGAGTTGATAGCAAATGCCGAT | 1.27
10 | ACTATTAGTTGAGACGATGGCAACCGATAGGTTG | -0.293
11 | ACAGACAGGTGAGTGAAGGTAACTAAGCTGGACG | -0.372
12 | TGACAAAGTTCAAAGGTAACGTAAGTATCCACAC | 5.25
13 | CAAACTAGGTCACAGAGGTCAAAATCCGTGCGTA | 7.91
14 | CCGACTGGGGCAGAAGGGTTACCATACCATCCGG | 0.121
15 | CCTCGGAGGACAGAAGGTGAGAGCTGTCCGCTTT | -0.483
16 | CGAACTAGTTCATCCAGGACAGTGAATACATTGA | 2.23
17 | GCTCGGAGGACCAGGTCAGAGCTTTGTCCGTAGA | -0.322
18 | TCTTGTAGATCAACAGGAGGTTAACAAAGATCGA | 0.812
19 | CCGACTGGTGCAAGGTTACCATAACGCACAGCCA | 0.278
20 | TCATATAGGTAAACAGGTGAAAGACCGTAAGTTA | 1.05

Row | Sequence | PBM binding z-score
21 | CCTGCCAGGTCAATGGTCAGCTAAAGCAGCTCGC | 1.5
22 | ATATGTCGGTTATCGGGTCATTCAGTTTGCGCAT | 4.84
23 | CCATACGGGTCAAGGTTATAGCACGGGTGGTACG | 3.11
24 | GGAACGAGGGCAAAGTTGATAGCCTCTGTCGACG | 0.981
25 | TAGCCTAGGTCATGCGGGCCAGTAAAGTGTCGGC | 2.75
26 | AATACAGGGTAATCGTAGGCCAGAGTACGCACAG | 0.0104
27 | TGAATGCGGTTATAAGATCAGGGAACGTTGCAAA | -0.0836
28 | GCTAGCAGGCCAATTGGGTCACTCAATGACGGGC | 0.89
29 | TTACCAAGTTGAAAGGTCGTTGATGCACGCCTTG | 2.65
30 | GCGACTGGGGCATCAGCAGGTTATCATAACTTAA | -0.0496
31 | TCATATAGGTAAATGCTAGATGAAAGTCCGATCT | 0.802
32 | CCAGACAGGTGAAGGGTAACTCAGTCTGGTACGC | -0.111
33 | CATTCAGGGTCAGCTAGGCCAGAGTAGGGACGGC | 4.34
34 | CCGACTGGGGCAGAAACGTTACCATACCATCCGG | -0.901
35 | CCTATCAGTTGACCATAAGGGCAACCGAAGCTCG | 0.912
36 | CGTCCAAGGTCAAGTTCAGTGAAAGAGACTCGAA | 4.91
37 | AGAACGAGGGCAATGAGTTGATTGCACGGGTGGC | 5.07
38 | CCTAGCACGCCAATCTGGGTCACTCAAGGCTTGA | 0.379
39 | TTACCAAGGTGAGCTGAGGTCGTTAATCCAACTC | 3.68
40 | TCTCGTAGGACACGAAGGTCAGAGCTTTCCAGAG | 1.71
